Reference: PubChem BioAssay (Tox21)
Values joined by “and” are separate entries in the source; they are usually repeats but may differ in a detail not shown here. Equal values may be shown once. Records with an inconclusive call do not appear. More than one record can exist for a structure, and the calls need not agree. Active and inactive are the calls of the source. Unless noted, the call rests on the fitted dose curve; in most records, active means well fitted curve in the direction sought with a large enough effect in the repeat runs; inconclusive means weak or mixed curves; inactive means no such curve, though single readings can be large; an effect the other way counts as inactive or inconclusive.

Legend:
[1] = qHTS assay to identify small molecule antagonists of the peroxisome proliferator-activated receptor delta (PPARd) signaling pathway - cell viability counter screen (AID 743213); further: nearly all actives have a fitted effect of over 50% in size; further: potency means the concentration at half of the fitted maximal effect
Procedure, shortened: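 Luminescence from CellTiter-Glo, added after the bla read and incubated 30 min at room temperature, gives viability of HEK293H PPARd-bla cells exposed to compounds for 17 h at 37 C with 300 nM L165041.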

[2] = qHTS assay to identify small molecule agonists of the farnesoid-X-receptor (FXR) signaling pathway - cell viability counter screen (AID 743218); further: nearly all actives have a fitted effect of over 45% in size; further: potency means the concentration at half of the fitted maximal effect
Procedure, shortened: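 Parallel cytotoxicity test: compound-treated (16 h, 37 C) HEK 293T FXR-bla reporter cells were lysed with CellTiter-Glo and luminescence recorded.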

[3] = biological target: Vitamin D3 receptor (Homo sapiens) (UniProt P11473); assay: qHTS assay to identify small molecule agonists of the vitamin D receptor (VDR) signaling pathway (AID 743222; calls by dose curve)
Vitamin D3 receptor (Homo sapiens), sequence (P11473 whole entry, looked up): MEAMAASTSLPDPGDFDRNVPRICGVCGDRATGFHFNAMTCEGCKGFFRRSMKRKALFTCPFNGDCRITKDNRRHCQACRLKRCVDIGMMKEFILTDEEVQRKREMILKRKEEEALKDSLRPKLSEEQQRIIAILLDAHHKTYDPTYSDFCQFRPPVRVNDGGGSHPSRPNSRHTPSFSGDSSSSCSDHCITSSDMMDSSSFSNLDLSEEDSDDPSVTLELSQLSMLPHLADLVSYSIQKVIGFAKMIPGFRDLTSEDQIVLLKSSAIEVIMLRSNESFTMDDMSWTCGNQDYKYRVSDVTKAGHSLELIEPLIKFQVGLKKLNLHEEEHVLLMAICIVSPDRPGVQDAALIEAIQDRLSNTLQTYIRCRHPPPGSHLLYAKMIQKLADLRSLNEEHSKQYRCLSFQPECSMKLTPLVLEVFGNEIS
Procedure, shortened: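 In VDR-bla cells, compound-induced beta-lactamase expression is quantified by FRET substrate fluorescence. Treatment lasts 16 h at 37C; substrate develops 2 h at room temperature.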

[4] = biological target: Vitamin D3 receptor (Homo sapiens) (UniProt P11473); assay: qHTS assay to identify small molecule antagonists of the vitamin D receptor (VDR) signaling pathway (AID 743223; active means well fitted inhibition curve with a large enough effect in the signal ratio in the repeat runs, not every such curve was filed as active; the % refers to the signal ratio)
Procedure, shortened: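 Fluorescence from LiveBLAzer B/G FRET substrate, read after 2 h at room temperature, reflects beta-lactamase reporter activity in VDR-bla cells treated 16 h at 37C with compounds and agonist 1alpha,25-dihydroxyvitamin D3 (3 nM final).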

[5] = qHTS assay to identify small molecule antagonists of the vitamin D receptor (VDR) signaling pathway - cell viability counter screen (AID 743225); further: nearly all actives have a fitted effect of over 50% in size; further: potency means the concentration at half of the fitted maximal effect
Procedure, shortened: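 Cells (VDR-UAS-bla HEK 293T) are plated, rested 4 h at 37C, dosed with compound and 3 nM final 1-alpha,25-dihydroxy vitamin D3, and incubated 16 h. Viability is taken from CellTiter-Glo luminescence in the reporter wells.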

[6] = qHTS assay to identify small molecule agonists of the NFkB signaling pathway - cell viability counter screen (AID 1159515; calls by dose curve; further: nearly all actives have a fitted effect of over 55% in size; further: potency means the concentration at half of the fitted maximal effect)
Procedure, shortened: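 Using the same wells as the NFkB reporter read, ME-180 NFkB-bla cells given compounds for 5 hr were assessed for viability via CellTiter-Glo, with luminescence taken after a 30 min room-temperature incubation.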

[7] = qHTS assay to identify small molecule antagonists of the retinoid-related orphan receptor gamma (ROR-gamma) signaling pathway - cell viability counter screen (AID 1159520); further: nearly all actives have a fitted effect of over 50% in size; further: potency means the concentration at half of the fitted maximal effect
Procedure, shortened: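 Tet-on ROR gamma CHO cells (1,000/well) were plated 4 hr, given compounds in DMSO for 2 hr at 37 C, then induced with 1 uM final doxycycline for 16 hr. Viability was read as ATP by CellTiter-Glo luminescence after 30 min.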

[8] = biological target: Nuclear receptor ROR-gamma (Homo sapiens) (UniProt P51449); assay: qHTS assay to identify small molecule antagonists of the retinoid-related orphan receptor gamma (ROR-gamma) signaling pathway (AID 1159521; further: nearly all actives have a fitted effect of over 50% in size; further: potency means the concentration at half of the fitted maximal effect)
Procedure, shortened: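 RORγ antagonism is scored from reduced reporter luminescence in Tet-on CHO cells. Induction used 1 uM final doxycycline hyclate for 16 h at 37 C, following a 2 h compound exposure.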

[9] = qHTS assay to identify small molecule agonists of the AP-1 signaling pathway - cell viability counter screen (AID 1159525; calls by dose curve; further: nearly all actives have a fitted effect of over 55% in size; further: potency means the concentration at half of the fitted maximal effect)
Procedure, shortened: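 ME-180 AP-1-bla, 2500 cells/well, Opti-MEM + 0.5% dialyzed FBS; overnight 37 °C; cpd 15-pt titration, 5 h 37 °C; CellTiter-Glo 30 min RT; luminescence read; normalised to TOAB and DMSO controls.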

[10] = qHTS assay to identify small molecule agonists of the peroxisome proliferator-activated receptor delta (PPARd) signaling pathway - cell viability counter screen (AID 743211); further: nearly all actives have a fitted effect of over 55% in size; further: potency means the concentration at half of the fitted maximal effect
Procedure, shortened: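 Viability of GeneBLAzer PPARd UAS-bla HEK293H cells was assessed after 17 h compound incubation at 37C, using CellTiter-Glo reagent added after the reporter read and luminescence recorded 30 min later.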

[11] = biological target: Peroxisome proliferator-activated receptor delta (Homo sapiens) (UniProt Q03181); assay: qHTS assay to identify small molecule antagonists of the peroxisome proliferator-activated receptor delta (PPARd) signaling pathway (AID 743215; active means well fitted inhibition curve with a large enough effect in the signal ratio in the repeat runs, not every such curve was filed as active; the % refers to the signal ratio;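 further: cells stimulated with agonist L165041 at 300 nM final during compound exposure; series mostly up to about 62 µM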)
Peroxisome proliferator-activated receptor delta (Homo sapiens), sequence (Q03181 whole entry, looked up): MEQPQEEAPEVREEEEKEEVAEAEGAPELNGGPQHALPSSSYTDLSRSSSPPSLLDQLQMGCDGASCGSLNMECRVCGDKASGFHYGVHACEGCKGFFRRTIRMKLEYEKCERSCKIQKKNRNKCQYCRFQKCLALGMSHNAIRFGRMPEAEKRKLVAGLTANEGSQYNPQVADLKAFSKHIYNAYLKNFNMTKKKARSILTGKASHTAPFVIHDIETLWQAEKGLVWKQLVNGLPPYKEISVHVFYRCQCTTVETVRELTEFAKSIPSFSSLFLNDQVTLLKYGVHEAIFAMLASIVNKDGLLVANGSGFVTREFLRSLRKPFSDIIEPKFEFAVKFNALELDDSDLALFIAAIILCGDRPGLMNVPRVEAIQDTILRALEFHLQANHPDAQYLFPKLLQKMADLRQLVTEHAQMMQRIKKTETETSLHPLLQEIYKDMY
Procedure, shortened: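 HEK293H UAS-bla, PPARd; agonist L165041 300 nM final with cpd in DMSO; 37 C 17 h; FRET substrate, RT 2 h; fluorescence intensity.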

[12] = qHTS assay to identify small molecule antagonists of the farnesoid-X-receptor (FXR) signaling pathway - cell viability counter screen (AID 743221; active means well fitted cell-killing curve with a large enough effect in the repeat runs, not every such curve was filed as active; further: nearly all actives have a fitted effect of over 50% in size; further: potency means the concentration at half of the fitted maximal effect)
Procedure, shortened: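 Quantitative HTS of the Tox21 10K library run in parallel with the beta-lactamase reporter read. HEK 293T cells carrying a UAS-driven bla reporter got compound and 50 uM CDCA (final) for 16 h; ATP-based luminescence followed.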

[13] = qHTS assay to identify small molecule agonists of the vitamin D receptor (VDR) signaling pathway - cell viability counter screen (AID 743224); further: nearly all actives have a fitted effect of over 50% in size; further: potency means the concentration at half of the fitted maximal effect
Procedure, shortened: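 Plated VDR-bla cells (4 h, 37C) received compound, incubated 16 h, then LiveBLAzer substrate 2 h RT; CellTiter-Glo added afterwards, luminescence read at 30 min.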

[14] = biological target: Retinoic acid receptor RXR-alpha (Homo sapiens) (UniProt P19793); assay: qHTS assay to identify small molecule agonists of the RXR signaling pathway (AID 1159527; calls by dose curve; further: nearly all actives have a fitted effect of over 35% in size)
Retinoic acid receptor RXR-alpha (Homo sapiens), sequence (P19793 whole entry, looked up): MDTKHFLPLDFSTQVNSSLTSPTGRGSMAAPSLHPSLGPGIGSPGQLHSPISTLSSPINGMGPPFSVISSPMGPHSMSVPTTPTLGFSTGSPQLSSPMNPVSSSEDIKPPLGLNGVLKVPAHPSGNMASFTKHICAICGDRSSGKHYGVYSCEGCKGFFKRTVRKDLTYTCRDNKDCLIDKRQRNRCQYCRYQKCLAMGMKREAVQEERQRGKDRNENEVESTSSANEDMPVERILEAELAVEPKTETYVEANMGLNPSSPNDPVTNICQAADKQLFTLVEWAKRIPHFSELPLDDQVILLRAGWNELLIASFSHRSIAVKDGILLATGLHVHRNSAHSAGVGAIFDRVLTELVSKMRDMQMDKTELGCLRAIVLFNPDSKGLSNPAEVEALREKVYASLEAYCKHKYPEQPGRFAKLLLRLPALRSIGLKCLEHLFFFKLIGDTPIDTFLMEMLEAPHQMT
Procedure, shortened: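 qHTS of the Tox21 10K library in GeneBLAzer RXR-alpha HEK 293T cells carrying a beta-lactamase reporter […]; 16 hr treatment, 9-cis retinoic acid as agonist control, FRET read-out.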

[15] = biological target: Bile acid receptor (Homo sapiens) (UniProt Q96RI1); assay: qHTS assay to identify small molecule agonists of the farnesoid-X-receptor (FXR) signaling pathway (AID 743220; active means well fitted activation curve with a large enough effect in the signal ratio in the repeat runs, not every such curve was filed as active; the % refers to the signal ratio)
Bile acid receptor (Homo sapiens), sequence (Q96RI1 whole entry, looked up): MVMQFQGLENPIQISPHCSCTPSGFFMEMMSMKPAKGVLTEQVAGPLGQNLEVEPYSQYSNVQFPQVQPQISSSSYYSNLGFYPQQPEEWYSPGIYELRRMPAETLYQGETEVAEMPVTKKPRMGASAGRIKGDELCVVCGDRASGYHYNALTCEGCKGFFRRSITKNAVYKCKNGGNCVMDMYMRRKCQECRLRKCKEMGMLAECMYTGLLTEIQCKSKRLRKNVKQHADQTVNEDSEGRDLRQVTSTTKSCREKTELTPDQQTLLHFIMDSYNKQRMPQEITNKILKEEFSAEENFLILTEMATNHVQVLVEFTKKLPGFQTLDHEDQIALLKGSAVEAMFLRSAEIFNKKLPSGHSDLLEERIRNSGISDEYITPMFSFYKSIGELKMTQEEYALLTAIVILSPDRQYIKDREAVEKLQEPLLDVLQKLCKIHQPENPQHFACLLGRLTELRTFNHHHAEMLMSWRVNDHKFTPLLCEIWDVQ
Procedure, shortened: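 Beta-lactamase reporter under UAS control in GeneBLAzer FXR HEK 293T cells (5000/well) measured with LiveBLAzer FRET substrate after 2 h at room temperature. Compound exposure lasted 16 h at 37C.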

[16] = biological target: Peroxisome proliferator-activated receptor delta (Homo sapiens) (UniProt Q03181); assay: qHTS assay to identify small molecule agonists of the peroxisome proliferator-activated receptor delta (PPARd) signaling pathway (AID 743212; calls by dose curve)
Procedure, shortened: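 GeneBLAzer PPARd UAS-bla HEK293H cells (beta-lactamase reporter under UAS control), plated and rested 5 h at 37 C, then exposed to compounds in DMSO at 37 C; LiveBLAzer B/G FRET substrate added, 2 h room temperature, fluorescence read.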

[17] = qHTS assay to identify small molecule agonists of the AP-1 signaling pathway (AID 1159526; calls by dose curve)

Measured: Potency

Clc1ccccc1C(c1ccccc1)(c1ccccc1)n1ccnc1
active: [2] 54.9 µM | [8] 2.73 µM and 7.5 µM
inactive: [1] | [3] | [4] | [5] | [6]
21.9 µM (active) and inactive: [9]
24.3 µM (active) and inactive: [7]

O=C(OCC(COC(=O)c1ccccc1)(COC(=O)c1ccccc1)COC(=O)c1ccccc1)c1ccccc1
inactive: [10] | [1] | [11] | [2] | [12] | [3] | [4] | [13] | [6] | [7] | [8] | [9] | [14]

O=C1C=CC(=O)N1
inactive: [15] | [3] | [6]
active: [10] 40 µM | [1] 44.8 µM | [13] 12.6 µM | [5] 35.6 µM | [7] 12.5 µM | [8] 5.59 µM

CC1=NC(C)OC1C (configuration not stated)
inactive: [10] | [1] | [2] | [12] | [13] | [5] | [6] | [7] | [8] | [9] | [14]

COc1cc(-c2nc(NC(=O)c3cc4cc(C)cc(C)c4n3CC(=O)O)sc2CCC2CCCCC2)c(OC)cc1Cl
active: [10] 10 µM | [1] 20.1 µM | [2] 12.7 µM | [12] 14.2 µM | [13] 10 µM | [5] 10 µM | [6] 10 µM | [7] 39.7 µM | [8] 19.9 µM | [9] 28.3 µM

COc1cc(-c2ccc(N=C=O)c(OC)c2)ccc1N=C=O
inactive: [16] | [15] | [12] | [3] | [4] | [6] | [7] | [8] | [9] | [14]

CC(C)(C)c1ccc(C(=O)CCCN2CCC(OC(c3ccccc3)c3ccccc3)CC2)cc1
inactive: [15]
active: [1] 16.8 µM | [2] 26.6 µM | [6] 23.9 µM | [7] 21.1 µM | [8] 11.9 µM | [9] 15.1 µM

On1ccccc1=S
active: [10] 0.385 µM | [1] 0.685 µM | [2] 0.385 µM | [13] 0.61 µM | [6] 0.385 µM | [7] 5.39 µM | [8] 0.303 µM | [9] 21.7 µM
inactive: [5]

Oc1ccc(C2(c3ccc(O)cc3)CC3CC2C2CCCC32)cc1 (configuration not stated)
active: [10] 14.9 µM | [2] 18.7 µM | [13] 23.6 µM | [5] 33.3 µM | [6] 52.8 µM | [7] 52.3 µM | [8] 46.6 µM | [9] 41.9 µM

Cc1c(C)c2c(c(C)c1OC(=O)CCC(=O)O)CC[C@@](C)(CCC[C@H](C)CCC[C@H](C)CCCC(C)C)O2
active: [7] 27.6 µM | [8] 27.6 µM
inactive: [10] | [16] | [1] | [11] | [2] | [15] | [13] | [5] | [6]

CCOC(=O)c1nc(C(Cl)(Cl)Cl)n(-c2ccc(Cl)cc2Cl)n1
active: [10] 54.9 µM | [1] 49 µM | [5] 49 µM | [8] 21.7 µM
inactive: [15] | [3] | [6] | [9]

O=C(NOCC1CC1)c1ccc(F)c(F)c1Nc1ccc(I)cc1Cl
inactive: [1] | [2] | [3] | [6]
active: [8] 9.44 µM

Cc1cc(C2CCCCC2)n(O)c(=O)c1
inactive: [9]
active: [10] 5.31 µM | [1] 9.44 µM | [13] 18.8 µM | [6] 5.35 µM | [8] 23.7 µM

O=C(Oc1ccccc1)c1ccccc1C(=O)Oc1ccccc1
inactive: [16] | [11] | [2] | [12] | [5] | [6] | [7] | [9] | [17]

CC(=O)N1CCN(c2ccc(OC[C@H]3CO[C@](Cn4ccnc4)(c4ccc(Cl)cc4Cl)O3)cc2)CC1
active: [10] 34.7 µM | [1] 27.5 µM | [2] 49 µM | [12] 54.9 µM | [13] 21.9 µM | [6] 61.6 µM | [8] 9.69 µM | [9] 49 µM

Clc1ccc2nsnc2c1NC1=NCCN1
inactive: [10] | [16] | [1] | [11] | [2] | [15] | [12] | [3] | [13] | [6] | [7] | [9] | [17] | [14]
